In the supplement of paper PMC8699584:
Several values for one entry are separate records, joined by “and”; a condition that tells them apart may be missing. Identical values can stand only once. Counter-ions that a name gives are not always drawn. ± gives the standard deviation of the averaged measurements.

Legend:
Molm13 = assay: cell viability relative to DMSO control (bortezomib = 0%); higher = less growth inhibition; settings: 10 nM; 72 h
Method in brief: (§1)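 Using 384-well plates, a set of 679 approved and investigational compounds was tested once at 10 nM against acute myeloid leukemia cells (1000 cells per well in 50 µL) over 72 h, with the whole screen done in duplicate. Viability readout relied on CellTiter-Glo luminescence measured on an EnVision reader. For each plate, linear regression mapped values between positive-control-treated cells at 0% and DMSO-treated cells at 100%.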

Mv4-11 = assay: as above; settings: 10 nM; 72 h
Method in brief: as §1

| SMILES | cell viability (Molm13) | cell viability (Mv4-11) |
| --- | --- | --- |
| COc1cc(OC2CCN(C)CC2)ccc1Nc1ncc2c(n1)n(C1CCCC1)c(=O)n2C | 107 ± 7.8% | 104.1 ± 0.45% |
| O=C(NCCCNc1nc(Nc2cccc(CN3CCOCC3)c2)ncc1C1CC1)C1CCC1 | 86.2 ± 18% | 106 ± 28% |
| CNC(=O)c1ccc(-c2cnc3ncc(Cc4ccc5ncccc5c4)n3n2)cc1F | 109 ± 3.6% | 108 ± 6.8% |
| O=C1NC(=O)/C(=C/c2ccc3c(c2)OCO3)S1 | 96 ± 3% | 112 ± 8% |
| CNC(=O)Nc1cc(Oc2cncc(C)c2)c(-c2ccc(OCC(C)(C)O)nc2)cn1 | 101.5 ± 0.58% | 101 ± 6.8% |
| CC#CC(=O)Nc1ccc2ncnc(Nc3cccc(Br)c3)c2c1 | 99.9 ± 3.4% | 98.9 ± 4.2% |
| COc1cc2ncnc(Oc3cccc(NC(=O)Nc4cc(C(C)(C)C(F)(F)F)on4)c3)c2cc1OC | 115 ± 3.7% | 113 ± 17% |
| O=C(NCCCNc1nc(Nc2cccc(NC(=O)N3CCCC3)c2)ncc1I)c1cccs1 | 95.7 ± 9.5% | 97.5 ± 5.3% |
| CCCCCCCCCCCC(=O)NC[C@]1(C)CCC[C@]2(C)c3ccc(C(C)C)cc3CCC12 (stereo not given in full) [Lauric Acid Leelamide] | 93 ± 7.2% | 104 ± 12% |
| O=C(NCCO)c1cccc(-c2cc(Nc3ccc(OC(F)(F)F)cc3)ncn2)c1 | 98.72 ± 0.31% | 107 ± 3.3% |
| C=CC(=O)N1CCC(Oc2cc3c(Nc4ccc(Cl)c(Cl)c4F)ncnc3cc2OC)CC1 [Poziotinib (HM781-36B)] | 111.4 ± 0.44% | 113 ± 10% |
| CN(C)C(=O)c1ccc(S(=O)(=O)c2ccc(NC(=O)[C@@](C)(O)C(F)(F)F)c(Cl)c2)cc1 | 97 ± 12% | 109 ± 7% |
| CN1CCN(CCOc2cc(OC3CCOCC3)c3c(Nc4c(Cl)ccc5c4OCO5)ncnc3c2)CC1 [Saracatinib (AZD0530)] | 98.2 ± 3.5% | 106 ± 6.2% |
| C[C@@H]1CN(C(=O)c2ccc(NC(=O)c3cc(O[C@H](C)c4c(Cl)ccc(F)c4Cl)c(N)nn3)cc2)C[C@H](C)N1 [Ensartinib] | 127 ± 20% | 118 ± 12% |
| O=C1NCCc2[nH]c(-c3ccncc3)cc21 | 115 ± 14% | 115 ± 6.7% |
| N#CC[C@H](C1CCCC1)n1cc(-c2ncnc3[nH]ccc23)cn1 [Ruxolitinib] | 105 ± 10% | 111.1 ± 0.83% |
| O=Nc1c(-c2c(O)[nH]c3ccccc23)[nH]c2ccccc12 [Indirubin-3'-monoxime] | 88 ± 13% | 80.7 ± 4.5% |
| O=C1NCCSc2c1sc1ccc(O)cc21 | 92.9 ± 24% | 103 ± 14% |
| CC(C)=CCC[C@](C)(O[C@@H]1O[C@H](CO)[C@@H](O)[C@H](O)[C@H]1O)[C@H]1CC[C@]2(C)[C@@H]1[C@H](O)C[C@@H]1[C@@]3(C)CC[C@H](O)C(C)(C)[C@@H]3[C@@H](O[C@@H]3O[C@H](CO)[C@@H](O)[C@H](O)[C@H]3O[C@@H]3OC[C@@H](O)[C@H](O)[C@H]3O)C[C@]12C [Notoginsenoside R1] | 110 ± 13% | 105 ± 7.3% |
| O=c1cc(-c2ccc(O)cc2)oc2cc(O)cc(O)c12 [Apigenin] | 86.9 ± 19% | 95.3 ± 2.3% |
| COc1cc(Nc2ncc(F)c(Nc3ccc4c(n3)NC(=O)C(C)(C)O4)n2)cc(OC)c1OC | 105 ± 3.9% | 99.7 ± 6.4% |
| Nc1cccc(-c2cc3c(Oc4cccc(O)c4)ncnc3[nH]2)c1 | 101 ± 14% | 112 ± 13% |
| COc1cc(Nc2ncc(F)c(Nc3ccc4c(n3)N(COP(=O)(O)O)C(=O)C(C)(C)O4)n2)cc(OC)c1OC [R788 (Fostamatinib) Disodium] | 92 ± 3.9% | 96.4 ± 10% |
| CNCCNS(=O)(=O)c1cccc2cnccc12 [H-8 (hydrochloride)] | 106 ± 12% | 108 ± 7.2% |
| CC(C)[C@H](CO)Nc1nc(Nc2cccc(Cl)c2)c2ncn(C(C)C)c2n1 [Purvalanol A] | 102 ± 7.3% | 106 ± 12% |

| SMILES | cell viability (Molm13) | cell viability (Mv4-11) |
| --- | --- | --- |
| N#Cc1cccc(-c2c[nH]c3ncnc(N4CCOCC4)c23)c1 | 109 ± 23% | 100 ± 8.2% |
| Cn1cnc2nc(NCCO)nc(NCc3ccccc3)c21 [Iso-Olomoucine] | 119 ± 15% | 113 ± 9.7% |
| Nc1ncnc2c1c(I)cn2[C@@H]1O[C@H](CO)[C@@H](O)[C@H]1O [5-Iodotubercidin] | 92.65 ± 0.91% | 87.1 ± 4.9% |
| CC(C)CCN1c2nc(Nc3cc(F)c(O)c(F)c3)ncc2N(C)C(=O)C1C (stereo not given) | 100 ± 14% | 114 ± 6.3% |
| FC(F)c1nc2ccccc2n1-c1nc(N2CCOCC2)nc(N2CCOCC2)n1 | 117 ± 11% | 122 ± 12% |
| O=C(Nc1cccnc1)c1cc(-c2ccnc(F)c2)ccc1OCc1ccccc1 | 101 ± 20% | 105 ± 2.3% |
| CN1CCN(c2ccc(C(=O)Nc3cc(-c4cccc(NS(=O)(=O)c5ccccc5)c4)[nH]n3)cc2)CC1 | 61.4 ± 18% | 85.5 ± 9.9% |
| CCCC(CCC)C(=O)O [Valproic Acid (sodium salt)] | 100 ± 10% | 104 ± 10% |
| Cn1cc(/C=C2\C(=O)Nc3cccnc32)c2ccccc21 | 104 ± 17% | 107 ± 3.6% |
| C[C@H]1[C@H](C)CC[C@]2(C(=O)O)CC[C@]3(C)C(=CC[C@@H]4[C@@]5(C)C[C@@H](O)[C@H](O)C(C)(C)[C@@H]5CC[C@]43C)[C@H]12 [Corosolic acid] | 113 ± 26% | 106 ± 11% |
| Cc1cc(O)c2c(c1)C(=O)c1cc(O)cc(O)c1C2=O [Emodin] | 91.2 ± 7.2% | 99.1 ± 2.6% |
| C[C@@H](Oc1cc(-c2cnn(C3CCNCC3)c2)cnc1N)c1c(Cl)ccc(F)c1Cl | 107 ± 16% | 100 ± 20% |
| COc1cc2ncnc(Nc3cccc(Cl)c3F)c2cc1OC(=O)N1CCN(C)C[C@H]1C | 110 ± 8.6% | 99.9 ± 8.6% |
| O=C1c2ccccc2C(=O)C1c1ccccc1 [Phenylindione] | 95.7 ± 6.6% | 114 ± 1.8% |
| O=c1cc(N2CCOCC2)oc2c1ccc1ccccc12 | 98.1% and 100% | 103% and 110% |
| CO[C@@H](C(=O)N1Cc2[nH]nc(NC(=O)c3ccc(N4CCN(C)CC4)cc3)c2C1)c1ccccc1 | 95.2 ± 34% | 100 ± 3.8% |
| Cn1cnc(N)c2ncnc1-2 [3-Methyladenine] | 119 ± 7.3% | 111.9 ± 1.1% |
| Nc1nc(O)c2ncn(CCC(CO)CO)c2n1 [Penciclovir] | 111 ± 8% | 104 ± 2.1% |
| O=C(Nc1nc2ccc(NC(=O)C34CC5CC(CC(C5)C3)C4)cc2s1)c1ccccc1 | 117 ± 12% | 101 ± 8.4% |
| COc1ccc(S(=O)(=O)N(C(C)=O)c2ccccc2/C=C/c2cc[n+]([O-])cc2)cc1 | 98.3 ± 18% | 104 ± 27% |
| N#CC(=C(/N)Sc1ccccc1N)/C(C#N)=C(\N)Sc1ccccc1N | 99.3 ± 16% | 104 ± 7% |
| Cc1c(Cn2c(C)nc3c(C(=O)O)cc(N4CCOCC4)cc32)cccc1C(F)(F)F | 102 ± 5.3% | 110 ± 17% |
| O=c1c(O)c(-c2cc(O)c(O)c(O)c2)oc2cc(O)cc(O)c12 [Myricetin] | 106 ± 20% | 114 ± 17% |
| CC(=O)c1c(C)c2cnc(Nc3ccc(N4CCNCC4)cn3)nc2n(C2CCCC2)c1=O [Palbociclib] | 90.4 ± 13% | 113 ± 9.9% |
| N#CC(c1ccnc(OCc2ccc(CN3CCOCC3)cc2)n1)c1nc2ccccc2s1 (stereo not given) | 107 ± 20% | 109 ± 11% |

| SMILES | cell viability (Molm13) | cell viability (Mv4-11) |
| --- | --- | --- |
| O=C1NC(=O)/C(=C/c2ccc3nccnc3c2)S1 | 102 ± 17% | 113 ± 4.8% |
| O=c1cc(N2CCOCC2)oc2c(-c3cccc4c3sc3ccccc34)cccc12 | 108 ± 5.3% | 108 ± 8.2% |
| Cc1[nH]c(/C=C2\C(=O)Nc3ccccc32)c(C)c1CCC(=O)O [TSU-68 (SU6668, Orantinib)] | 93.8 ± 2.3% | 122 ± 14% |
| C[C@@H](Oc1ccc2[nH]nc(/C=C/c3cnn(CCO)c3)c2c1)c1c(Cl)cncc1Cl | 97.5 ± 12% | 105 ± 3.5% |
| COc1ccc(Cl)cc1NC(=O)Nc1cc(C)nc2ccccc12 | 129 ± 23% | 130 ± 17% |
| Cc1cc2sc(NC(=O)Cc3ccccc3)nc2cc1Cl | 116 ± 19% | 119 ± 4.2% |
| Fc1ccc(-c2nc3n(c2-c2ccncc2)CCS3)cc1 | 102.8 ± 0.71% | 98.2 ± 4.3% |
| NC(=O)Nc1cc(-c2cccc(F)c2)sc1C(=O)N[C@H]1CCCNC1 | -11.2 ± 3.9% | -9.83 ± 4.2% |
| Oc1cccc(Nc2ncc(F)c(Nc3cccc(O)c3)n2)c1 | 83 ± 15% | 96.5 ± 16% |
| Cc1c(F)cc(C(=O)NC2CC2)cc1-c1ccc(C(=O)NCC(C)(C)C)cn1 | 92.1 ± 8% | 118 ± 20% |
| N[C@@H]1CCCN(c2c(/C=C3\SC(=O)NC3=O)cccc2-c2ccccc2)C1 | 103 ± 1.3% | 125 ± 9.2% |
| N#CC(=Cc1ccc2[nH]ccc2c1)C(N)=C(C#N)C#N | 104 ± 20% | 103.5 ± 0.36% |
| CNC(=O)c1ccccc1Nc1cc(Nc2ccc(N3CCOCC3)cc2OC)ncc1C(F)(F)F | 105 ± 16% | 109 ± 25% |
| Cc1c(CN2CCN(C(=O)[C@H](C)O)CC2)sc2c(N3CCOCC3)nc(-c3cnc(N)nc3)nc12 [Apitolisib (GDC-0980, RG7422)] | 108 ± 2.2% | 104 ± 14% |
| NCC(=O)Nc1ccc(-n2nc(C(F)(F)F)cc2-c2ccc3c(ccc4ccccc43)c2)cc1 | 114 ± 8.5% | 101 ± 12% |
| C=C1C[C@@]2(O)O[C@@]3(C[C@H]2C(C)C)[C@@H](C)CC[C@@H]13 [Curcumol] | 99 ± 9.7% | 97.2 ± 4.6% |
| COc1ccc(-n2c(SCC#N)nc3sc4c(c3c2=O)CCCC4)cc1 [Necrostatin-5] | 102 ± 3.9% | 103 ± 3% |
| CC1(C)CC(=O)C2=C(C1)NC(=S)NC2c1cccc(O)c1 (stereo not given) [Dimethylenastron] | 91 ± 2.6% | 109 ± 4.5% |
| Cn1cc(-c2ccc3ncc(Cc4ccc5ncccc5c4)n3n2)cn1 | 100 ± 16% | 119 ± 16% |
| CCOc1cc2ncc(C#N)c(Nc3ccc(OCc4ccccn4)c(Cl)c3)c2cc1NC(=O)/C=C/CN(C)C [Neratinib(HKI-272)] | 106 ± 20% | 100 ± 3.7% |
| Cc1ccc(NC(=O)c2cccc(N(C)C)c2)cc1NC(=O)c1ccc(O)cc1 | 94.6 ± 6% | 103 ± 5.7% |
| C#Cc1cccc(Nc2ncnc3cc4c(cc23)OCCOCCOCCO4)c1 [Icotinib Hydrochloride] | 100 ± 4.9% | 105 ± 9.2% |
| CCCCCCCCCCCCCCCCn1cc[n+](Cc2ccccc2)c1C | 124 ± 5.5% | 111 ± 5.8% |
| O=C(O)c1ccc(Nc2ncc3c(n2)-c2ccc(Cl)cc2C(c2c(F)cccc2F)=NC3)cc1 | 107 ± 1.3% | 107 ± 3.6% |
| Cn1cc(-c2ccc3c(c2)CCN3C(=O)Cc2cccc(C(F)(F)F)c2)c2c(N)ncnc21 | 105 ± 4.7% | 108 ± 18% |
